33 compounds from the supplement of paper PMC12297408 can be followed below.

Unmarked numbers belong to inactive results.

Assay [1] deals with Plasmodium falciparum NF54/iGP1_RE9H ulg8 stage V gametocytes. Description: gametocyte viability (luciferase signal relative to DMSO control) (% of DMSO control); higher = less gametocytocidal activity, active = 50 or less. Particulars: exposure time: 72 h. As for the experimental part: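 Synchronous P. falciparum NF54/iGP1_RE9H ulg8 mature stage V gametocytes (day 12) were exposed to Cayman Epigenetics Screening Library compounds at 10 µM or 1 µM for 72 h at 37 °C. Viability was read as RE9H luciferase bioluminescence, normalised to DMSO plate controls (100%); 50 µM methylene blue was the positive control.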

Assay [2] shares this test system. Put plainly: gametocyte viability (luciferase signal relative to DMSO control) (% of DMSO control); higher = less gametocytocidal activity, active = 50 or less. Particulars: exposure time: 72 h. In short, it runs like this: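 Stage V gametocytes of the NF54/iGP1_RE9Hulg8 line (day 12; ~2.5% gametocytemia, 3% hematocrit), in medium containing 0.5% Albumax II, were dispensed into 96-well plates with compounds spotted in nanolitre volumes from 10 mM DMSO stocks, for final concentrations of 10 µM or 1 µM in a single well each. After 72 h at 37 °C, 90 µl from each well was combined with 10 µl D-luciferin (30 mg/ml), and luminescence was measured on an IVIS Lumina II. Viability was expressed against the mean of the DMSO vehicle wells on the same plate.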
This is another data set of the same source.

Consider `CCOC(=O)C1=CN(Cc2ccccc2)C=C(C(=O)OCC)C1c1ccccc1`, for which the results for the gametocyte viability in assay [1] (concentration: 1 µM) and in assay [1] (concentration: 10 µM) were 80.7 and 77.6, respectively.

With `Nc1ncnc2c1ncn2[C@@H]1O[C@H](C[C@@H](N)CC[C@H](N)C(=O)O)[C@@H](O)[C@H]1O` [Sinefungin], the figures for the gametocyte viability in assay [1] (concentration: 1 µM) and in assay [1] (concentration: 10 µM) were 88.5 and 85.6, respectively.

`O=C(O)CNC(=O)C(=O)O` [N-Oxalylglycine]: the gametocyte viability in assay [1] (concentration: 1 µM) was 87.3; in assay [1] (concentration: 10 µM) it was 85.3.

Take `CNCCN(C)Cc1c[nH]nc1-c1ccc(O[C@H]2C[C@H](OCCC3CCOCC3)C2)cc1`: the gametocyte viability in assay [1] (concentration: 1 µM) is 85.5; in assay [1] (concentration: 10 µM), 82.4.

As for `N[C@H]1CC[C@H](N[C@@H]2C[C@H]2c2ccccc2)CC1`, the gametocyte viability in assay [1] (concentration: 1 µM) was 74.5; in assay [1] (concentration: 10 µM), 70.7.

For `COc1ccccc1C(=O)Nc1cc2c(cc1N1CCNC[C@H]1C)n(C)c(=O)n2C`, the gametocyte viability in assay [1] (concentration: 1 µM) was 88.2; in assay [1] (concentration: 10 µM), 93.7.

Take `COc1cc2c(NC3CCN(CC4CCCCC4)CC3)nc(N3CCCN(C(C)C)CC3)nc2cc1OCCCN1CCCCC1`: the gametocyte viability in assay [1] (concentration: 1 µM) is 60.9; in assay [1] (concentration: 10 µM) it was 14.7 (active).

As to `Cc1cc(C)c(CNC(=O)c2cc(-c3ccc(N4CCN(C)CC4)nc3)cc3c2c(C)cn3C(C)C)c(=O)[nH]1`, the values for the gametocyte viability in assay [1] (concentration: 1 µM) and in assay [1] (concentration: 10 µM) were 78.5 and 62.9, respectively.

In the case of `COC(=O)/C=C/C(=O)N(O)CCCCNCc1ccc(COC(=O)Nc2cccc3ccccc23)cc1` [Methylstat (hydrate)], the gametocyte viability in assay [1] (concentration: 1 µM) was 89.4; in assay [1] (concentration: 10 µM), 32 (active).

Take `O=C(CCCCCCC(=O)NO)NO` [Suberohydroxamic Acid]: the values for the gametocyte viability in assay [1] (concentration: 1 µM) and in assay [1] (concentration: 10 µM) were 106 and 87.9, respectively.

With `COc1cc2c(cc1NS(=O)(=O)c1ccc(Br)cc1C)n(C)c(=O)n2C`, the values for the gametocyte viability in assay [1] (concentration: 1 µM) and in assay [1] (concentration: 10 µM) were 89 and 86.4, respectively.

For `CCCCCOc1ccc(/C=C\c2cccc(O)c2C(=O)O)cc1`, the gametocyte viability is 87.3 in assay [1] (concentration: 1 µM) and 88.4 in assay [1] (concentration: 10 µM).

Turning to `COc1cc2nc(N3CCCN(C)CC3)nc(NC3CCN(Cc4ccccc4)CC3)c2cc1OC`, the gametocyte viability in assay [1] (concentration: 1 µM) is 71; in assay [1] (concentration: 10 µM) it was 23.3 (active).

Regarding `CCCCN(Cc1ccc(C(=O)NO)cc1)C(=O)Nc1ccccc1` [Nexturastat A], the gametocyte viability in assay [1] (concentration: 1 µM) is 103; in assay [1] (concentration: 10 µM), 67.7.

As for `O=S(=O)(c1cccc2c(Cl)cccc12)N1CCCNCC1`, the gametocyte viability was 93.2 in assay [2] (concentration: 1 µM) and 90 in assay [2] (concentration: 10 µM).

In the case of `COc1cc(N2CCC(N3CCN(C)CC3)CC2)ccc1Nc1ncc(Cl)c(Nc2ccccc2S(=O)(=O)C(C)C)n1`, the gametocyte viability in assay [2] (concentration: 1 µM) is 73.9; in assay [2] (concentration: 10 µM) it was 41.9 (active).

Take `N#CC(=Cc1ccc(O)c(O)c1)C(=O)NCc1ccccc1`: the gametocyte viability in assay [2] (concentration: 1 µM) was 95.7; in assay [2] (concentration: 10 µM), 101.

For the compound `COc1cc2ncc(-c3ccccc3)nc2cc1OC`, the gametocyte viability in assay [2] (concentration: 1 µM) is 99.5; in assay [2] (concentration: 10 µM), 91.9.

In the case of `CC(=O)c1c(C)c2cnc(Nc3ccc(N4CCNCC4)cn3)nc2n(C2CCCC2)c1=O`, the gametocyte viability in assay [2] (concentration: 1 µM) is 98; in assay [2] (concentration: 10 µM), 103.

Regarding `NC(=O)Nc1cc(-c2cccc(F)c2)sc1C(=O)N[C@H]1CCCNC1`, the gametocyte viability in assay [2] (concentration: 1 µM) is 116; in assay [2] (concentration: 10 µM), 92.3.

For `O=c1c(O)c(-c2ccc(O)c(O)c2)oc2cc(O)cc(O)c12` [Quercetin·2H2O], the gametocyte viability in assay [2] (concentration: 1 µM) is 102; in assay [2] (concentration: 10 µM), 95.8.

On to `COc1ccc(S(=O)(=O)N(CCO)c2ccccc2CN(C)CC=Cc2ccc(Cl)cc2)cc1`, for which the gametocyte viability is 112 in assay [2] (concentration: 1 µM) and 102 in assay [2] (concentration: 10 µM).

As to `Cc1nc(N)sc1-c1ccnc(Nc2ccc(N3CCOCC3)cc2)n1`, the results for the gametocyte viability in assay [2] (concentration: 1 µM) and in assay [2] (concentration: 10 µM) were 107 and 108, respectively.

As to `Cc1[nH]c(/C=C2\C(=O)Nc3ccc(S(=O)(=O)N(C)c4cccc(Cl)c4)cc32)c(C)c1C(=O)N1CCN(C)CC1`, the gametocyte viability in assay [2] (concentration: 1 µM) is 107; in assay [2] (concentration: 10 µM), 92.8.

Take `CN(C)Cc1cccc(N=C(c2ccccc2)c2c(O)[nH]c3cc(C(N)=O)ccc23)c1`: the gametocyte viability in assay [2] (concentration: 1 µM) was 109; in assay [2] (concentration: 10 µM) it was 122.

In the case of `CCN(CCO)CCCOc1ccc2c(Nc3cc(CC(=O)Nc4cccc(F)c4)[nH]n3)ncnc2c1` [Barasertib (AZD1152-HQPA)], the results for the gametocyte viability in assay [2] (concentration: 1 µM) and in assay [2] (concentration: 10 µM) were 104 and 93.1, respectively.

For the compound `Cc1cccc(-c2[nH]c(C(C)(C)C)nc2-c2ccc3nccnc3c2)n1`, the gametocyte viability in assay [2] (concentration: 1 µM) was 94.4; in assay [2] (concentration: 10 µM) it was 91.7.

On to `Cc1cc(=O)c2c(O)c3c(O)cc(O)c4c5c(O)cc(O)c6c(O)c7c(=O)cc(C)c8c1c2c(c34)c(c65)c78` [Hypericin], for which the gametocyte viability is 103 in assay [2] (concentration: 1 µM) and 100 in assay [2] (concentration: 10 µM).

With `COc1cc(Nc2ncc3c(n2)-c2ccc(Cl)cc2C(c2c(F)cccc2OC)=NC3)ccc1C(=O)O` [MLN8237 (Alisertib)], the gametocyte viability is 95 in assay [2] (concentration: 1 µM) and 94.6 in assay [2] (concentration: 10 µM).

On to `CN([C@@H](Cc1ccc(OS(=O)(=O)c2cccc3cnccc23)cc1)C(=O)N1CCN(c2ccccc2)CC1)S(=O)(=O)c1cccc2cnccc12`, for which the gametocyte viability in assay [2] (concentration: 1 µM) is 93.8; in assay [2] (concentration: 10 µM), 81.8.

As for `CC(=O)Nc1nc(C)c(-c2ccc(Cl)c(S(=O)(=O)NCCO)c2)s1`, the gametocyte viability in assay [2] (concentration: 1 µM) is 81.5; in assay [2] (concentration: 10 µM), 13.6 (active).

In the case of `NC(N)=NCCNS(=O)(=O)c1cccc2cnccc12`, the gametocyte viability in assay [2] (concentration: 1 µM) and in assay [2] (concentration: 10 µM) was 107 in each case.

With `Cc1ccc(C(=O)Nc2ccc(CN3CCN(C)CC3)c(C(F)(F)F)c2)cc1C#Cc1cnc2cccnn12`, the gametocyte viability in assay [2] (concentration: 1 µM) is 111; in assay [2] (concentration: 10 µM), 130.
